Compound activity from PubChem.
D2 PAM-1 – positively modulates the human D2 dopamine receptor allosterically. P14416. HEK293 T-REx D2, calcium flux, EC20 dopamine potentiation. potentiation, % at 10 µM. 0.34% of 340,000 active. AID 485347;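 active means potentiation over 3 SD above the plate norm, cut at about 30% in these data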; further: 0% is about no effect
Target sequence (P14416 whole entry, looked up): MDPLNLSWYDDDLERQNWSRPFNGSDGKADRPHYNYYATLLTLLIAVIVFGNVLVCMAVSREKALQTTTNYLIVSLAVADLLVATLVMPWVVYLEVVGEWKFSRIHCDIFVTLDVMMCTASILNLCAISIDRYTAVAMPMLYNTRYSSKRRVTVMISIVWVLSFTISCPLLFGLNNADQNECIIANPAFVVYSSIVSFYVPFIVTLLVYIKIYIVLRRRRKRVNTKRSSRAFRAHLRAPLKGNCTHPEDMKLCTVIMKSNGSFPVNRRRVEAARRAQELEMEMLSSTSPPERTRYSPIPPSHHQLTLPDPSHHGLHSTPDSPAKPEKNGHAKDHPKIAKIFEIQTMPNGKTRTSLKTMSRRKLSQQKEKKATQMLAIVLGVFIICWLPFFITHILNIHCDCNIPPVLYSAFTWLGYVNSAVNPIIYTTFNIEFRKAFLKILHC
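Tetracycline-induced HEK293 T-REx cells force-coupled to calcium signalling expressed D2; compounds were pin-added after a 10 s baseline, read kinetically 180 s, then an EC20 dopamine challenge followed with a further 180 s calcium read.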
D2 antag – D2 dopamine receptor (human) antagonism | HEK293 TREx D2 cells, calcium flux, dopamine EC80 | inhibition, % at 10 µM | 2% of 340,000 active; in the data active means inhibition above about 30%; inactive means below that, where a call was filed; further: 0% is about no effect
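Read-out: kinetic calcium fluorescence (1 cycle/s) in inducible HEK293 T-REx D2 cells after an EC80 dopamine addition that followed 180 s compound preincubation. Loss of the dopamine response indicates antagonism.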
D2 ag-1 – activates the human D2 dopamine receptor | 0.084% of 360,000 active | AID 624465 | activation, % (no concentration beside the values) | DiscoveRx PathHunter D2 beta-arrestin, luminescence, 90 min; 100% = 57 uM dopamine signal; in the data active means activation above about 40%; inconclusive means between about 15% and that limit
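DiscoveRx PathHunter D2 beta-arrestin cells (2,100/well) attached overnight, then compound-stimulated 90 min at 37 C in HBSS/10 mM HEPES/0.1% Tween-20 buffer; beta-galactosidase complementation read by luminescence after 1 h at ambient temperature. Dopamine 57 uM final (EC100) as control.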
D2 PAM-2 – human D2 receptor positive allosteric modulation. DiscoveRx D2 beta-arrestin cells, luminescence, 90 min; 100% = 57 uM dopamine signal. potentiation, % (test concentration not listed). 0.23% of 360,000 active. AID 624464; in the data active means potentiation above about 50%; inconclusive means mostly about 30% to 49%
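PathHunter beta-arrestin assay in DiscoveRx D2 cells. Compounds were added with an EC20 of dopamine (50 nM final) for 90 min at 37 deg C. Luminescence was read 1 h after detection reagent, with 57 uM dopamine as the EC100 control.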
D2 ag-2 – activates the human D2 dopamine receptor | activation, % at 2 µM | AID 485358 | 0.53% of 340,000 active | HEK293 T-REx D2 cells, calcium flux agonist mode;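 active means activation over 3 SD above normal in the single-dose calcium agonist read, cut at about 30% in these data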; further: 0% is about no effect
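In this primary screen, compounds producing a positive calcium signal within 180 s of addition to tetracycline-induced, force-coupled HEK293 Trex D2 cells are flagged; cells are dye-loaded with a no-wash calcium kit beforehand.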
Starred values were filed as active, the others as inactive; ? = inconclusive; nt = no result given. An excerpt weighted towards active compounds, which were near 2.4% of everything screened.

SMILES	D2 PAM-1	D2 antag	D2 ag-1	D2 PAM-2	D2 ag-2
COc1cc(C(=O)NCCc2sc(-c3cccc(F)c3)nc2C)cc(OC)c1OC	-15	nt	nt	nt	0
O=C(O)c1ccc2c(=O)n3c(nc2c1)/C(=C/c1ccc(C(F)(F)F)cc1)CC3	-1	13	-1	1	0
O=C(NCC(c1ccc2c(c1)OCO2)N1CCN(c2ccccc2)CC1)c1ccccc1 (stereo not given)	-21	nt	nt	nt	nt
COc1ccc2oc(C(=O)OCC(=O)N3CCCCC3)c(C)c2c1	-1	31*	-4	0	-1
COc1cc(OC)c(OC)cc1CN1CCN(c2ccccc2OC)CC1	-15	70*	1	-21	0
CC1CC(C)CN(CCCNC(=O)c2ccc3c(c2)NC(=O)CS3)C1 (stereo not given)	-8	48*	-1	-30	0
O=C(NCc1ccccc1Cl)c1ccc2c(c1)ncn2-c1cccc(F)c1	-5	nt	nt	nt	nt
CC(=O)NC(CC(=O)NC(C)c1ccc(Cl)cc1Cl)c1ccccc1 (stereo not given)	-5	34*	-1	-16	-5
CCC(C)C(NC(=O)C1CCC(=O)N1C(=O)OCc1ccccc1)C(=O)NC(Cc1ccccc1)C(N)=O (stereo not given)	nt	-20	5	2	2
O=C1N=C(N2CCOCC2)S/C1=C\c1cccs1	-12	-7	-1	-9	-1
Cc1sc(NC(=O)c2ccco2)c(CN2CCN(c3ccc(F)cc3)CC2)c1C	-5	33*	1	-4	1
COc1cccc(CNC(=O)c2sc3nc(C)cc(C)c3c2-n2cccc2)c1OC	4	nt	nt	nt	-2
Cc1ccccc1Nc1nc(N)c(C(=O)c2ccccc2Cl)s1	-4	nt	nt	nt	0
CC(C)NC(=O)/C(=N\O)c1ccccc1	-1	32*	0	-6	0
COc1cccc(CC(=O)Nc2sc3c(c2C(N)=O)CCCC3)c1	-9	39*	2	-1	0
COc1ccc(CN2CCN(C(=O)c3cccs3)CC2)cc1	-23	95*	9	5	81*
COc1ccc(-n2ncc(C(=O)NCc3ccc4c(c3)OCO4)c2C2CCN(C(=O)OC(C)(C)C)CC2)cc1	-1	nt	nt	nt	0
COc1ccc(Cc2nnc(Nc3ccc(Cl)cc3)[nH]c2=O)cc1	-1	-4	4	0	-1
CC(C)c1ccc2occ(-c3nn[nH]n3)c(=O)c2c1	-4	32*	-4	-2	1
CCC(C)NC(=O)Cn1ncc2c(C)n(Cc3ccc(F)cc3)c(C)c2c1=O (stereo not given)	0	nt	nt	nt	nt
CCN(CC)CCN(C(=O)c1ccc2c(c1)CCCC2)c1nc2ccc(C)cc2s1	-22	46*	4	-25	-1
COc1ccccc1NS(=O)(=O)c1ccc(N/N=C/C=C/c2ccccc2[N+](=O)[O-])c([N+](=O)[O-])c1	-2	-1	2	-11	0
CCOC(=O)CSc1nc2cc3c(cc2c(=O)n1CCCC(=O)NCc1ccc2c(c1)OCO2)OCO3	3	nt	nt	nt	0
Cc1ccc(Nc2nc(N)nc(CN3CCN(C)CC3)n2)cc1	-8	18	-1	-17	0
COc1cc(NC(=O)c2cccc3c(-c4cccnc4)coc23)cc(OC)c1OC	nt	nt	44*	9	nt
SMILES	D2 PAM-1	D2 antag	D2 ag-1	D2 PAM-2	D2 ag-2
COc1cccc(CNC(=O)Cn2ncn3nc(-c4cccs4)cc3c2=O)c1	4	nt	nt	nt	nt
CN(Cc1ccccc1)C(=O)CC(=O)N(C)Cc1ccccc1	34*	7	1	0	0
N#Cc1ccc(CSc2nnc(-c3ccc(Br)cc3)o2)cc1	-2	nt	nt	nt	0
CCN1CCc2c(sc(NC(=O)CSc3ccccc3)c2-c2nc3ccccc3s2)C1	-23	nt	nt	nt	nt
O=C(Nc1ccc(O)c2c(=O)cc(-c3ccccc3Cl)oc12)c1cccc(Cl)c1	1	23	-3	-8	0
COc1ccccc1NS(=O)(=O)c1cccc(C(=O)NCC(c2ccco2)N2CCCCC2)c1 (stereo not given)	4	2	-2	-41	0
Cc1cc(Oc2ccc(=O)n(C)n2)nc(SCCOc2ccccc2)n1	0	-3	0	-1	0
Cc1ccc[n+](CC(=O)N2CCCc3ccccc32)c1	-16	31*	3	-12	1
COC(=O)c1ccccc1NS(=O)(=O)c1ccc(NC(C)=O)cc1	17	-7	-2	-1	1
CCOC(=O)N1CCN(C(=O)Nc2ccc3oc(C)nc3c2)CC1	nt	44*	7	?	1
COc1ccc(/C=C/C(=O)Nc2ccccc2C(=O)O)cc1	-1	34*	1	9	4
Cc1ccc(Nc2nc3nonc3nc2Nc2cccc(C(F)(F)F)c2)cc1Cl	-26	nt	nt	nt	7
O=C(Cn1c(-c2cccs2)cc2cc(F)ccc21)NCCc1ccc(Cl)cc1	2	nt	nt	nt	1
CCc1nc(SCC(=O)Nc2ccccc2OC)c2c(C)c(C)sc2n1	-9	-7	-6	9	1
CCOC(=O)c1sc(NC(=O)C(C)Sc2nc(-c3ccccc3)cc(C(F)(F)F)n2)c(C(=O)OC)c1C (stereo not given)	0	nt	nt	nt	0
CNC(=O)c1nnc(Cc2ccc(F)cc2)o1	0	58*	-5	-2	-1
COc1cccc2cc(C(=O)NCc3ccc(Cl)cc3)c(=N)oc12	11	106*	-3	-2	-2
CCCOc1ccc(CNC(=O)c2ccc3c(c2)N(CC)CCS3)cc1	-15	50*	-3	-10	1
CSc1ccc(/C=N\Nc2nncn2N)cc1	2	4	43*	-3	0
Cc1cc2nc(N)sc2cc1C	9	34*	0	-8	-1
CNc1ccc2c3c(cccc13)C(=O)N(C)C2=O	-17	72*	5	18	128*
O=C1CC(N2CCC(O)(c3ccc(Cl)cc3)CC2)C(=O)N1 (stereo not given)	16	31*	-5	-3	1
CCN1CCN(c2nc(Nc3ccc(OC)cc3)nc(N)c2[N+](=O)[O-])CC1	-10	41*	0	-22	-1
Oc1ccccc1Cn1c(-c2ccccc2O)nc2ccccc21	8	34*	2	9	0
COc1cc(/C=C(/C#N)c2nc3ccccc3[nH]2)ccc1OCC(=O)Nc1ccccc1C(C)C	-6	32*	1	0	2
CCCn1cc(S(=O)(=O)c2cccc(Cl)c2)c(=O)c2cc(F)c(N3CCN(CC)CC3)cc21	-9	nt	nt	nt	-1
